Assay results published in PubChem BioAssay (NCI).
About 83,000 compounds went through this panel and 20% of them were active in at least one assay; those are over-represented in the sample as a whole.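 Compound tested at a single concentration for 48 hours in 96-well plates; a percent growth value below 10 was scored as active.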 Active and inactive are the calls of the source.

System: IGROV1 ovarian
Experiment: NCI-60 one-dose screen, 48 h (100 = growth as untreated, 0 = no growth, -100 = all killed)
Details: 10 µM unless noted

Row | SMILES | growth
1 | CCOC(=O)/C=C1\S/C(=N\Nc2cc(=O)[nH]c3ccc(Cl)cc23)N(c2ccccc2)C1=O | 62.9% (inactive)
2 | COc1cccc(NC(=O)Cn2cc(CN3CCN(c4ccnc5cc(Cl)ccc45)CC3)nn2)c1 | 84.9% (inactive)
3 | COc1cc(N2C(=O)[C@H](O)C2c2ccc(SC)cc2)cc(OC)c1OC (stereo not given in full) | 31.4% (inactive)
4 | CSc1nnc(-c2cnn3c2NC(c2ccccc2)C3)n1-c1ccc(C(F)(F)F)cc1 (stereo not given) | 69.8% (inactive)
5 | N=C(N)c1ccc(-c2ccc(-c3ccc(F)cc3)o2)o1 | 44.9% (inactive)
6 | CC1=NN(c2nc(SCC(=O)Nc3nc4ccc(C)cc4s3)nc(-c3ccccc3)c2C#N)C(=O)C1 | 83.5% (inactive)
7 | C/C(Nc1ccc(Cl)c(Cl)c1)=C1\CCOC1=O | 83.8% (inactive)
8 | N#Cc1cccc(-c2c(-c3ccc4ccccc4c3)oc3ccccc3c2=O)c1 | 36.5% (inactive)
9 | CC(C)N1CCN(Cc2ccc3c(NNC(=O)c4ccccc4)nc4cc(F)ccc4n23)CC1 | 21.4% (inactive)
10 | O=S(=O)(NCCCNc1nccc(-c2c(-c3ccc(F)c(O)c3)nc3occn23)n1)c1ccccc1 | 92.1% (inactive)
11 | O=C1NCCC12CCN(c1c(Cl)cncc1-c1ccc(O)cc1)CC2 | 69.2% (inactive)
12 | Cc1cccnc1NC(=S)Nc1ncccc1C | 103% (inactive)
13 | COc1ccc2c3c([nH]c2c1)C(=O)c1nc(C)ccc1C3=O | 28.8% (inactive)
14 | CC1Cc2c(Cl)ncnc2N(C)c2ccc(F)cc21 (stereo not given) | 105% (inactive)
15 | O=C1c2cc(Cl)ccc2S(=O)(=O)c2c(NCCCNCCO)nc3ccccc3c21 | 8.88% (active)
16 | O=C(c1ccc(Cl)cc1)N1CCN(c2ccnc3cc(Cl)ccc23)CC1 | 92.9% (inactive)
17 | Cc1nnc(NC(=O)c2nc(S(=O)(=O)Cc3ccc(F)cc3)ncc2Cl)s1 | 91.1% (inactive)
18 | COc1ccc2[nH]cc(-c3nc(-c4cn(C)c5c(Cl)nccc45)cs3)c2c1 | 71.3% (inactive)
19 | COc1ccc(/C(C)=C(/c2ccc(OCCCN(C)C)cc2)c2ccc(OC(=O)Cc3ccccc3)cc2)cc1 | 95% (inactive)
20 | CCOc1nc(-c2ccccc2)cc2c(O)c(C(=O)NN)[nH]c(=O)c12 | 55.2% (inactive)
21 | Cn1c(=O)c2[nH]c(N/N=C/c3ccccc3Br)nc2n(C)c1=O | 101% (inactive)
22 | Clc1ccc(Sc2cnc(-c3ccccc3)o2)cc1 | 97% (inactive)
23 | O=C(Nc1nn(-c2ccc(Cl)cc2Cl)nc1-c1ccccc1)c1ccccc1 | 95% (inactive)
24 | Cc1ccc(/C=N/Nc2nc(Nc3ccccc3)nc(-n3nc(C)cc3C)n2)cc1 | 5.33% (active)
25 | O=C(Nc1cc(Cl)ccc1O)c1ccc(Nc2ccnc(C(F)(F)F)c2)cc1 | 36% (inactive)
26 | CC(C)(C)c1cc(-c2nc3ccc(N4CCN(S(C)(=O)=O)CC4)cc3[nH]2)cc(C(C)(C)C)c1O | 96.4% (inactive)

System: OVCAR-3 ovarian
Experiment: as above
Details: 10 µM unless noted

Row | SMILES | growth
27 | O=C(NCCCN1CCOCC1)c1cccc(N2C(=O)/C(=C/c3ccc(F)cc3)SC2=S)c1 | 99.5% (inactive)
28 | CC(C)NC1CCC(Nc2ccnc3cc(Cl)ccc23)CC1 (stereo not given) | 109% (inactive)
29 | Fc1ccc(-c2nn(-c3ccccc3)cc2-c2nc3ccccc3o2)cc1 | 45.1% (inactive)
30 | COc1ccc(C/C(C)=C(/c2ccc(OCCN3CCCCC3)cc2)c2ccc(OC(=O)NCc3ccccc3)cc2)cc1 | -89.2% (active)
31 | Cn1cc(-c2nonc2-c2c[nH]c3ccc(Br)cc23)c2cc(Br)ccc21 | 33.6% (inactive)
32 | Cn1c(=O)c2c(nc(NC3=NS(=O)(=O)c4ccccc43)n2CC(=O)N2CCc3ccccc32)n(C)c1=O | 110% (inactive)
33 | Clc1ccc(Nc2nnc(COc3ccccc3)c3ccccc23)cc1 | -35.1% (active)
34 | O=[N+]([O-])c1ccc(S(=O)(=O)N2CCN(C3=NS(=O)(=O)c4ccccc4N3c3ccccc3)CC2)cc1 | 94.4% (inactive)
35 | CCNC(=O)c1[nH]cc(-c2ccccc2)c1-c1cc(OC)c2c(c1OC)OCO2 | 104% (inactive)
36 | COCCn1c(-c2csc(-c3cn(C)c4ccc(OC)cc34)n2)cc2cccnc21 | 65.5% (inactive)
37 | S=C(Nc1ccc(-c2nc(N3CCOCC3)c3cccn3n2)cc1)Nc1cccnc1 | 39.6% (inactive)
38 | COc1cc(CNC(=O)CCCC/C=C/C(C)C)ccc1OCc1nnc(Nc2ccc([N+](=O)[O-])cc2)o1 | 77.3% (inactive)
39 | N#CC1=C(c2ccc(Cl)cc2)Nc2c(c(-c3ccc(Cl)cc3)nn2-c2ccccc2)C12C(=O)Nc1ccc(Cl)cc12 (stereo not given) | 55.3% (inactive)
40 | CCOC(=O)/C=C1\S/C(=N\Nc2cc(=O)[nH]c3ccc(Cl)cc23)N(c2ccccc2)C1=O | 71.4% (inactive)
41 | COc1cccc(NC(=O)Cn2cc(CN3CCN(c4ccnc5cc(Cl)ccc45)CC3)nn2)c1 | 101% (inactive)
42 | COc1cc(N2C(=O)[C@H](O)C2c2ccc(SC)cc2)cc(OC)c1OC (stereo not given in full) | -11.9% (active)
43 | CSc1nnc(-c2cnn3c2NC(c2ccccc2)C3)n1-c1ccc(C(F)(F)F)cc1 (stereo not given) | 37.6% (inactive)
44 | N=C(N)c1ccc(-c2ccc(-c3ccc(F)cc3)o2)o1 | 7.31% (active)
45 | CC1=NN(c2nc(SCC(=O)Nc3nc4ccc(C)cc4s3)nc(-c3ccccc3)c2C#N)C(=O)C1 | 108% (inactive)
46 | C/C(Nc1ccc(Cl)c(Cl)c1)=C1\CCOC1=O | 100% (inactive)

Row | SMILES | growth
47 | N#Cc1cccc(-c2c(-c3ccc4ccccc4c3)oc3ccccc3c2=O)c1 | 40.2% (inactive)
48 | CC(C)N1CCN(Cc2ccc3c(NNC(=O)c4ccccc4)nc4cc(F)ccc4n23)CC1 | 39.8% (inactive)
49 | O=S(=O)(NCCCNc1nccc(-c2c(-c3ccc(F)c(O)c3)nc3occn23)n1)c1ccccc1 | 97.9% (inactive)
50 | O=C1NCCC12CCN(c1c(Cl)cncc1-c1ccc(O)cc1)CC2 | 104% (inactive)
51 | Cc1cccnc1NC(=S)Nc1ncccc1C | 100% (inactive)
52 | COc1ccc2c3c([nH]c2c1)C(=O)c1nc(C)ccc1C3=O | -13.9% (active)
53 | CC1Cc2c(Cl)ncnc2N(C)c2ccc(F)cc21 (stereo not given) | 106% (inactive)
54 | O=C1c2cc(Cl)ccc2S(=O)(=O)c2c(NCCCNCCO)nc3ccccc3c21 | -91.9% (active)
55 | O=C(c1ccc(Cl)cc1)N1CCN(c2ccnc3cc(Cl)ccc23)CC1 | 100% (inactive)
56 | Cc1nnc(NC(=O)c2nc(S(=O)(=O)Cc3ccc(F)cc3)ncc2Cl)s1 | 21.8% (inactive)
57 | COc1ccc2[nH]cc(-c3nc(-c4cn(C)c5c(Cl)nccc45)cs3)c2c1 | 77.6% (inactive)
58 | COc1ccc(/C(C)=C(/c2ccc(OCCCN(C)C)cc2)c2ccc(OC(=O)Cc3ccccc3)cc2)cc1 | 81.2% (inactive)
59 | CCOc1nc(-c2ccccc2)cc2c(O)c(C(=O)NN)[nH]c(=O)c12 | 79% (inactive)
60 | Cn1c(=O)c2[nH]c(N/N=C/c3ccccc3Br)nc2n(C)c1=O | 119% (inactive)
61 | Clc1ccc(Sc2cnc(-c3ccccc3)o2)cc1 | 97.5% (inactive)
62 | O=C(Nc1nn(-c2ccc(Cl)cc2Cl)nc1-c1ccccc1)c1ccccc1 | 90.7% (inactive)
63 | Cc1ccc(/C=N/Nc2nc(Nc3ccccc3)nc(-n3nc(C)cc3C)n2)cc1 | 14.3% (inactive)
64 | O=C(Nc1cc(Cl)ccc1O)c1ccc(Nc2ccnc(C(F)(F)F)c2)cc1 | 14.3% (inactive)
65 | CC(C)(C)c1cc(-c2nc3ccc(N4CCN(S(C)(=O)=O)CC4)cc3[nH]2)cc(C(C)(C)C)c1O | 98.8% (inactive)
